Data: the supplement of paper PMC10849652
Targets with a hit are over-represented here; the source holds about 7,900 in all. About 0.6% of all pairs of compound and target were hits.

What was measured:
Assay in all cases: log2 fold change, soluble protein after heating vs DMSO (PISA); higher = thermal stabilisation; K562 cells, 10 uM, 30 min; active = over 0.2 and 3.5 SD of the protein, either way, in both replicates (recomputed)
[1] = compound: C1=CC=C(C=C1)[C@H](COC2=CC3=C(C=C2)NC(=O)N3)NC(=O)C4=CC=CN(C4=O)CC5=CC(=C(C=C5)F)F
Summary of the method: (§1)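 K562 cells at 2×10^6 cells/mL were given 10 μM compound for 30 min. Aliquots then went through 3 min of heating across 48°C-58°C, were pooled, and were extracted in PBS with 0.5% NP-40 at 4°C, and the supernatant after 21,000xg for 90 min was quantified by TMTpro 16plex LC-MS/MS with channel sums equalised. Thermal stability relative to control samples, from duplicates, is given as log2 fold change.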

[2] = compound: CC1=C(SC2=C1C(=N[C@H](C3=NN=C(N32)C)CC(=O)N)C4=CC=C(C=C4)Cl)C
Summary of the method: as §1

[3] = compound: CC1=C2C(=CC=C1)N=C(N(C2=O)C3=CC=CC=C3C)CN4C=NC5=C(N=CN=C54)N
Summary of the method: as §1

[4] = compound: Cc1sc2c(c1C)C(c1ccc(Cl)cc1)=N[C@@H](CC(=O)OC(C)(C)C)c1nnc(C)n1-2
Summary of the method: as §1

[5] = compound: c1ccc([C@@H]2C[C@H]2NC2CCNCC2)cc1
Summary of the method: as §1

Measured: log2 fold change

AGPS (UniProt O00116)
Sequence of UniProt O00116 (O00116 whole entry, looked up): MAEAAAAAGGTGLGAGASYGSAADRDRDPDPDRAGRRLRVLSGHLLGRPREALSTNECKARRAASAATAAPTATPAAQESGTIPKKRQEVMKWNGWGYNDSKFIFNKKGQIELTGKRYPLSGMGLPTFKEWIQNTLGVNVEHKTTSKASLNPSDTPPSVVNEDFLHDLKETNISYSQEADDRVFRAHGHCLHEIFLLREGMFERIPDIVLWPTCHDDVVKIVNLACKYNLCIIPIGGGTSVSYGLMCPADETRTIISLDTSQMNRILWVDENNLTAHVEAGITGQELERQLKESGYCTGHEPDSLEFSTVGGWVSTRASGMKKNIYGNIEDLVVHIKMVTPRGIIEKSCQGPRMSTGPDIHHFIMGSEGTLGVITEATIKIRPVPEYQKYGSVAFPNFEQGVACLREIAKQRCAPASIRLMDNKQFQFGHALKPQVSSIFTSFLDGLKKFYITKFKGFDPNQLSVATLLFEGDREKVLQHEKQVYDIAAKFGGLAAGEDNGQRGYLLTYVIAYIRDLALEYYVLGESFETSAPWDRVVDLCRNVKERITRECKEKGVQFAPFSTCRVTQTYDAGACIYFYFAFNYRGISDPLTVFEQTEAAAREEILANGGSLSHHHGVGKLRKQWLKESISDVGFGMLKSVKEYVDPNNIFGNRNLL
inactive: [1] -0.046 | [2] 0.081 | [3] 0.079 | [4] -0.031 | [5] -0.051

ANKZF1 (UniProt Q9H8Y5)
Sequence of UniProt Q9H8Y5 (Q9H8Y5 whole entry, looked up): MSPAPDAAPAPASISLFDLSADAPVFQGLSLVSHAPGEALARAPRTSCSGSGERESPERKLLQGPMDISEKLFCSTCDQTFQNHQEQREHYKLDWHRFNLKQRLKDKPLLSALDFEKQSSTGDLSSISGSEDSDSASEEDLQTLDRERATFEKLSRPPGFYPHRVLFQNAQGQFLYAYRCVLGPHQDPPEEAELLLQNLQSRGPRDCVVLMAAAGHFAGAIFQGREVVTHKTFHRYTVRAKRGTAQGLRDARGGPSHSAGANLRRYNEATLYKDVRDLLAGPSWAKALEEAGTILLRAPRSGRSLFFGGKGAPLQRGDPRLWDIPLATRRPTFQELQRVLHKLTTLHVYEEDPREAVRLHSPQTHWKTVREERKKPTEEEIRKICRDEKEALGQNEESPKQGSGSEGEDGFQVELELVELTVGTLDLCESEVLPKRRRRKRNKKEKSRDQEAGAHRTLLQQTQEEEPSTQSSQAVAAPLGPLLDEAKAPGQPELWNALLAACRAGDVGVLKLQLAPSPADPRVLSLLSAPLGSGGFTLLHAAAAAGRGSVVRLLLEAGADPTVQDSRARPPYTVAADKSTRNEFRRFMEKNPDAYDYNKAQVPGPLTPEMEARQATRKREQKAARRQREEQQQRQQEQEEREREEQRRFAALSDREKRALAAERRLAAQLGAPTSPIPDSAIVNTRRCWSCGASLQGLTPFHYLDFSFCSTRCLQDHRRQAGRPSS
inactive: [1] -0.113 | [2] -0.037 | [3] -0.01 | [4] 0.15 | [5] -0.008

ATAD3A isoform 2 (UniProt Q9NVI7)
Sequence of UniProt Q9NVI7 (Q9NVI7 whole entry, looked up): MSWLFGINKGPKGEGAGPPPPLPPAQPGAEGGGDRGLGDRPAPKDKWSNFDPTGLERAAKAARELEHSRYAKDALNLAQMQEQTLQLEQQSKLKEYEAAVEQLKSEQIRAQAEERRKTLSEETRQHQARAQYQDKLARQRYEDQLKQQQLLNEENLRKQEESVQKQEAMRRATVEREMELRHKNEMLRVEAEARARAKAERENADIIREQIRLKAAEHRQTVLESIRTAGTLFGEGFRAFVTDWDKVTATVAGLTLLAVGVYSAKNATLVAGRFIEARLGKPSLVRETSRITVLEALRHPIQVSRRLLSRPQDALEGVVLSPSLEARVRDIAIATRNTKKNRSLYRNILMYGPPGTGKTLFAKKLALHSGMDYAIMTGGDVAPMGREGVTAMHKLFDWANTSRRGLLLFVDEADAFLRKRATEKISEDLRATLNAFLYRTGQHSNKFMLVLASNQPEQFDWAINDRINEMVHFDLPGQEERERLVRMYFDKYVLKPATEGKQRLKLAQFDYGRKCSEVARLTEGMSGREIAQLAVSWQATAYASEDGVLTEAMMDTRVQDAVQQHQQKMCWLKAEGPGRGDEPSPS
inactive: [1] -0.019 | [2] -0.037 | [3] -0.052 | [4] 0.08 | [5] 0.054

ATP13A3 (UniProt Q9H7F0)
inactive: [1] -0.038 | [2] 0.008 | [3] 0.016 | [4] 0.018 | [5] -0.101

AGO1 (UniProt Q9UL18)
inactive: [1] -0.05 | [2] -0.066 | [3] -0.114 | [4] -0.016 | [5] 0.05

ACSM3 (UniProt Q53FZ2)
inactive: [1] -0.046 | [2] -0.051 | [3] 0.091 | [4] -0.03 | [5] -0.029

AP2B1 isoform 2 (UniProt P63010)
inactive: [1] 0.023 | [2] -0.017 | [3] -0.016 | [4] 0.03 | [5] -0.002

ANXA5 (UniProt P08758)
Sequence of UniProt P08758 (P08758 whole entry, looked up): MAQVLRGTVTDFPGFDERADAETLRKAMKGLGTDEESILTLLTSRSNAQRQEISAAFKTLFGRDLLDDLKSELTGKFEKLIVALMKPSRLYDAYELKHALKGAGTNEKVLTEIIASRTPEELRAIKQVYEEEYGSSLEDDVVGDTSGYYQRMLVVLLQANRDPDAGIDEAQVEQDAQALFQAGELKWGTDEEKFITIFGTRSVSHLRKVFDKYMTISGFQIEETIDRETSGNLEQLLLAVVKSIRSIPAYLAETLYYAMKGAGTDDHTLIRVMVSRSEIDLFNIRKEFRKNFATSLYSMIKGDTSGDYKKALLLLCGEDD
inactive: [1] -0.036 | [2] 0.04 | [3] 0.024 | [4] 0.021 | [5] -0.022

ATR (UniProt Q13535)
Sequence of UniProt Q13535 (Q13535 whole entry, looked up): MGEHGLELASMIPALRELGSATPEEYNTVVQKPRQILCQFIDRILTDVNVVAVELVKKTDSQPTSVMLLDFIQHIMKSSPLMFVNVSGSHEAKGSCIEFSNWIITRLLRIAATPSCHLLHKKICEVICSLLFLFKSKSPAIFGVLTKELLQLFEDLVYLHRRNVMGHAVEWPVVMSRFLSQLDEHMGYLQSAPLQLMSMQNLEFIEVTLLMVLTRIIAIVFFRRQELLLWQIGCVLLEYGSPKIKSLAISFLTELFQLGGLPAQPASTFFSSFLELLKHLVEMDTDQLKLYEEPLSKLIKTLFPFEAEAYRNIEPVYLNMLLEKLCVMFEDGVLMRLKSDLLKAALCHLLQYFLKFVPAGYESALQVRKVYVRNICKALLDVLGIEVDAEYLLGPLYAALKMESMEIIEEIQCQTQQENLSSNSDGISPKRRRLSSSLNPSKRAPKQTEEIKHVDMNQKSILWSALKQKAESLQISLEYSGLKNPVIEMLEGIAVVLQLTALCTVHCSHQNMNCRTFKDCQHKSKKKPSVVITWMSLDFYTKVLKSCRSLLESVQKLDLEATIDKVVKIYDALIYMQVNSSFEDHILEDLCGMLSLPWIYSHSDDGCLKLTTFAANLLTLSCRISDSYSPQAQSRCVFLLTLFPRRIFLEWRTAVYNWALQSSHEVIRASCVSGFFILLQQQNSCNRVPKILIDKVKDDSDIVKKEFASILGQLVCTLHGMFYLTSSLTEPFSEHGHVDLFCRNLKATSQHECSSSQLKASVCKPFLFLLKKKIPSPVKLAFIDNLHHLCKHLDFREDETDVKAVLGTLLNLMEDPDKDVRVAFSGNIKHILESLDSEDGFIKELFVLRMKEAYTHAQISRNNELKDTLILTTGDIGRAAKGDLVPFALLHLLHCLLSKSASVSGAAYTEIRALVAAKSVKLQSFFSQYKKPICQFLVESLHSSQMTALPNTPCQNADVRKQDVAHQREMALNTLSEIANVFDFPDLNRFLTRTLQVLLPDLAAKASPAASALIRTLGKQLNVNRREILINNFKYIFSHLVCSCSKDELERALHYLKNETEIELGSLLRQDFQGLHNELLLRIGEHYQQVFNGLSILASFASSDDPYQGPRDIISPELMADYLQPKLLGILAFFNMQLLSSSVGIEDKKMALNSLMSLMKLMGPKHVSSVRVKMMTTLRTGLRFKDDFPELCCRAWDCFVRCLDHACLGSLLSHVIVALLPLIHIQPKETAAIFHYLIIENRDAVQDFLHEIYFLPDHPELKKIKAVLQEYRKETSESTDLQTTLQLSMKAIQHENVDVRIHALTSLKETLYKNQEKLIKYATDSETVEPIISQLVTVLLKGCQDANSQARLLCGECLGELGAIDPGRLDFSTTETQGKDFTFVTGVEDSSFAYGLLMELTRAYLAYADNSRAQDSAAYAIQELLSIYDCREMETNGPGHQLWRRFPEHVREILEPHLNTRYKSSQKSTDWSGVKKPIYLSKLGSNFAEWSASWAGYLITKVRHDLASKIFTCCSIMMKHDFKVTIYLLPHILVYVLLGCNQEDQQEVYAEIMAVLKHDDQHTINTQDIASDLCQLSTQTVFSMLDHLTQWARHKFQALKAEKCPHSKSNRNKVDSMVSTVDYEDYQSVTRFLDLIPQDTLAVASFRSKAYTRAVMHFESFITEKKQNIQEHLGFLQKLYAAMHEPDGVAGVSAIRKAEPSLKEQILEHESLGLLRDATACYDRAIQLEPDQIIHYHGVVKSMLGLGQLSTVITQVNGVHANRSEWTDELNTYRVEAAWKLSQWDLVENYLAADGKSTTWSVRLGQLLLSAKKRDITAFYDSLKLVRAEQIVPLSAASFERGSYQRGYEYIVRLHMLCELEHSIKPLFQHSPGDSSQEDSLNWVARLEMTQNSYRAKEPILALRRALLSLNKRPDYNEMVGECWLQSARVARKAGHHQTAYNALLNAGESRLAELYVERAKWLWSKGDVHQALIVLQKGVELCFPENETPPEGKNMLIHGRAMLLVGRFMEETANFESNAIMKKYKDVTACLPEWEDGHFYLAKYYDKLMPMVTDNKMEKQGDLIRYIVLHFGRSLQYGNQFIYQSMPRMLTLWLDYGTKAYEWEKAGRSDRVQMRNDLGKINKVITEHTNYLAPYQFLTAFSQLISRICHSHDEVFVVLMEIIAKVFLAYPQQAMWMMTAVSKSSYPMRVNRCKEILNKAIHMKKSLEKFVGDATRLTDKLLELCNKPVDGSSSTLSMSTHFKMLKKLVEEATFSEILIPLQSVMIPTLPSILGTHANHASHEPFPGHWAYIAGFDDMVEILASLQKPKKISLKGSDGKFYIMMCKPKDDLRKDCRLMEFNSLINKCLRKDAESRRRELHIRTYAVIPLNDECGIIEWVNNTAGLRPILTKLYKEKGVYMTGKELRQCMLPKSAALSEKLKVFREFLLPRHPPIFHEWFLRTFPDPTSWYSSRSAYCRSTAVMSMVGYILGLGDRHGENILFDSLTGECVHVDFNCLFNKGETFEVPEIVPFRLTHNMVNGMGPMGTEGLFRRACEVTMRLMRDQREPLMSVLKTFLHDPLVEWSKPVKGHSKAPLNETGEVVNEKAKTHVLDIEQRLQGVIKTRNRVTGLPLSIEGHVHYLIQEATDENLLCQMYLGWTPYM
inactive: [1] -0.045 | [2] 0.025 | [3] 0.107 | [4] -0.022 | [5] -0.079
